NR3A LBD binder = binders of NR3A ligand-binding domain, primary screen, biophysical, differential scanning fluorimetry, uHTS. Glutamate receptor ionotropic, NMDA 3A (GRIN3A) ligand-binding domain. NR3A LBD differential scanning fluorimetry, Tm shift; 0% = protein alone, 100% = glycine-bound protein. Tm shift relative to glycine control, % at 25 µM. actives 2.5% (n = 340,000);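 active = melting temperature shift of at least 10% of the positive control shift, at one fixed dose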
proKLK7 act = proKLK7 zymogen activators, primary screen, biochemical, fluorescence intensity | actives 0.9% (n = 370,000) | purified proKLK7, EDANS-DABCYL substrate fluorescence; 100% is mature enzyme control, 0% vehicle | Kallikrein-7 (Homo sapiens), P49862 | activation, % at 7 µM;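 active = activation above the mean of all tested compounds plus 3 SD, computed per campaign excluding outliers beyond control limits, cut at about 13% in these data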
ADAM10 inh = human ADAM10 inhibitors, primary screen, biochemical, QFRET, HTS. Disintegrin and metalloproteinase domain-containing protein 10 (Homo sapiens), O14672. AID 720582, 2013. recombinant ADAM10, EDANS/DABCYL FRET peptide cleavage, 3 h. actives 0.62% (n = 370,000). inhibition, % at 7 µM;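 active = inhibition above a per-campaign cutoff equal to the mean of compounds falling between control-based bounds plus 3 SD, cut at about 20% in these data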;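 note: 0% = DMSO wells while the 100% control is not disclosed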
AHR act = AHR activators, primary screen, cell-based, luminescence, luciferase reporter, human; AHR-responsive luciferase reporter cells; actives 2.5% (n = 320,000); activation, % at 5 µM; Aryl hydrocarbon receptor (Homo sapiens), P35869; in the data active = activation above about 47%;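 note: 0% = vehicle wells and 100% = reference agonist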
ADAM17 inh = ADAM17 inhibitors, primary screen, biochemical, QFRET; inhibition, % at 6.95 µM; Disintegrin and metalloproteinase domain-containing protein 17 (Homo sapiens), P78536; recombinant ADAM17, EDANS/DABCYL FRET peptide cleavage; actives 0.83% (n = 370,000); AID 720648, 2013;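 active = inhibition above the mean of compounds lying between control limits plus 3 SD, set per campaign, cut at about 8.5% in these data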;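 note: 0% = DMSO-only wells as the low control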
Target sequence (P78536 215-824 limits assumed): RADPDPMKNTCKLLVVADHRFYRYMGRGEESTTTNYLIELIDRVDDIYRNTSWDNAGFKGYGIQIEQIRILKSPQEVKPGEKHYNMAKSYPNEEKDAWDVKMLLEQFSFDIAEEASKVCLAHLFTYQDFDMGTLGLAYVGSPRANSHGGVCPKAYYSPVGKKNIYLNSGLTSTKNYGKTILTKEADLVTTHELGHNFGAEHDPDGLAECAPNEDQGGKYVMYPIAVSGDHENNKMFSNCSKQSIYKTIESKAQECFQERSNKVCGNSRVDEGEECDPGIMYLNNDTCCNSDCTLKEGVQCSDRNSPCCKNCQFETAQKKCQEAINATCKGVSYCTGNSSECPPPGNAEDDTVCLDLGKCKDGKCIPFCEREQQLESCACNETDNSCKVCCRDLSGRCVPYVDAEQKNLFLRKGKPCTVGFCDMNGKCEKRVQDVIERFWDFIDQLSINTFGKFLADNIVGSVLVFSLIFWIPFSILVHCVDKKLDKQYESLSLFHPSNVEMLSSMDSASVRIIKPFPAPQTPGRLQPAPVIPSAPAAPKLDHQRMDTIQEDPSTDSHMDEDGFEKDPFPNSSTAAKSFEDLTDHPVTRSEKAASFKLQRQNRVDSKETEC
rCAG RNA binder = binders of r(CAG) RNA repeats, primary screen, biochemical, fluorescence | inhibition, % at 3 µM | r(CAG) RNA repeat, TO-PRO-1 dye displacement fluorescence | actives 1.3% (n = 370,000);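 active = inhibition above the plate cutoff, the mean of all test compounds on that plate plus 3 SD, cut at about 35% in these data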;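 note: 0% = DMSO alone and 100% = 100 µM mitoxantrone as full dye displacement; higher means more dye released from RNA so lower well fluorescence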
rCAG bind conf = small molecules binding CAG repeat RNA – biochemical, fluorescence, confirmation; r(CAG) RNA repeat, TO-PRO-1 dye displacement fluorescence; AID 652065, 2013; shares compounds with rCAG RNA binder; actives 70% (n = 4,300); inhibition, % at 3 µM;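 active = inhibition above a per-plate cutoff, the mean inhibition of sample wells plus 3 SD, cut at about 35% in these data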;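 note: loss of TO-PRO-1 fluorescence as compound displaces dye from 1x1 AA loop RNA; 0% = DMSO only wells and 100% = 100 µM mitoxantrone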
DNA CAG counter = displacement of TO-PRO-1 from CAG DNA duplex, counter-screen for rCAG RNA repeat binder project, biochemical, fluorescence, TO-PRO-1 dye, d(CAG) DNA oligo. shares compounds with rCAG RNA binder. d(CAG) DNA oligo TO-PRO-1 dye displacement. inhibition, % at 3 µM. actives 94% (n = 4,300);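 active = inhibition above its plate's cutoff, the mean test-well inhibition plus 3 SD, cut at about 4.8% in these data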;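 note: 0% = DNA dye mix with DMSO and 100% = 100 µM mitoxantrone; hits displace the dye from DNA and so lower well fluorescence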
DNA CAG DR = inhibitors of DNA CAG/GTC TO-PRO-1 complex, dose response, counter-screen for rCAG RNA repeat binder project, biochemical, fluorescence, TO-PRO-1 dye; shares compounds with rCAG RNA binder; DNA CAG/GTC duplex TO-PRO-1 dye displacement fluorescence; IC50, µM; actives 20% (n = 250); AID 686960, 2013; in the data active = IC50 below about 10 µM
* hit, by the source's call; i = inactive; · = not tested or not shown. The list is not random: actives were taken first. Their share in the collection is about 7%.

SMILES	NR3A LBD binder	proKLK7 act	ADAM10 inh	AHR act	ADAM17 inh	rCAG RNA binder	rCAG bind conf	DNA CAG counter	others
CCc1nnc(NS(=O)(=O)c2ccc(NC(=S)NC(=O)c3ccccc3)cc2)s1	-15	0	0	0	-2	65*	51*	18*
CC(C)CN1C(=O)C[C@@]2(C(=O)N(C)c3ccc(NS(=O)(=O)C4CCCCC4)cc32)C1c1ccccc1 (stereo not given in full)	·	0	1	·	-1	3	·	·
O=C(c1ccc(NC(=O)C(c2ccccc2)c2ccccc2)cc1)c1ccc(C(=O)O)c(C(=O)O)c1	3	0	0	1	-4	42*	18	3
Cc1ccc(F)c(S(=O)(=O)NC(=O)C2(C)CCN2C(=O)C2(c3ccc(Cl)cc3)CCC2)c1 (stereo not given)	·	-1	-6	·	-4	36*	63*	24*
COc1cc(C)ccc1S(=O)(=O)NC(=O)C1(C)CCN1C(=O)C1(c2ccc(Cl)cc2)CCC1 (stereo not given)	·	0	-6	·	-2	42*	30	5.4*
CN(C)c1ccc(C=O)c(Oc2ccccc2)c1	·	1	-2	·	3	1	·	·
CCOC(=O)c1c(C)oc2c1cc(NS(=O)(=O)c1ccc(C(=O)O)cc1)c1ccccc12	-6	0	-2	25	-2	67*	55*	20*
O=C1NC(=Nc2ccccc2)S/C1=C\C=C\c1ccco1	11*	0	-10	17	-2	69*	62*	30*
O=C(NNC(=O)c1ccc(Cl)cc1Cl)c1csc(-c2cccnc2)n1	1	0	1	7	-1	3	·	·
O=C(NCc1ccccc1)N1CCN(Cc2nc3ccccc3c(=O)[nH]2)CC1	·	0	0	·	2	1	·	·
CC(=O)Nc1cnc(/C=C\CCCO)cn1	·	2	-406	·	-83	4	·	·
O=C(NC1CCCC1)c1ccc2c(c1)N(Cc1ccc(F)cc1)CCS2	0	-34	i	18	-269	0	·	·
CC(/C=C1\SC(=S)N(NS(=O)(=O)c2ccccc2)C1=O)=C\c1ccccc1	-7	1	7	0	0	74*	87*	54*
CN1CCCCC(NC(=O)c2cccc(C(F)(F)F)c2)C1=O (stereo not given)	·	0	-8	·	-4	0	·	·
CC1=C(C)CC(C(=O)Nc2nc(-c3ccc(C)cc3C)c(C)s2)C(C(=O)O)C1 (stereo not given)	0	0	4	-2	1	54*	56*	23*	DNA CAG DR=>30
Brc1cccc(-c2nc3ccc(Br)cn3c2Cc2ccccc2)c1	·	-1	-3	·	-2	49*	12	6.2*
O=C(Cn1cnc2c(nnn2Cc2ccc(Cl)cc2)c1=O)c1ccccc1	-3	0	-2	-2	-1	6	·	·
COc1ccc(-c2nnc(SCC(=O)Nc3ccc(S(=O)(=O)Nc4cc(C)nc(C)n4)cc3)n2-c2ccc(OC)cc2)cc1	·	0	8	·	4	49*	44*	15*
COc1ccccc1-c1cc(-c2ccccc2)nc(SCC(=O)O)c1C#N	-3	2	-52	·	-19	47*	37*	9.6*
Cc1ccc(-n2c(SCC(=O)O)nc3c(sc(=S)n3-c3ccc(C)c(C)c3)c2=O)cc1	-24	0	-3	1	1	51*	42*	14*
COc1cc(/C=C2\SC(=S)N(CC(=O)O)C2=O)ccc1OC(=O)c1ccco1	-1	0	6	0	2	46*	45*	13*
CC(=O)NNc1ncnc2ccccc12	0	1	-1	17	-2	1	·	·
CCN1CCN(c2cc(C)c3cc(NC(=S)N4CCOCC4)ccc3n2)CC1	0	10	i	5	-233	6	·	·
CCc1cc(=S)n2c([nH]c3ccccc32)c1C#N	7	·	·	22	·	·	·	·
CCc1cc(=O)oc2c3c(cc(OCC(=O)NCc4ccco4)c12)OC(C)(C)CC3	-6	·	·	6	·	·	·	·
SMILES	NR3A LBD binder	proKLK7 act	ADAM10 inh	AHR act	ADAM17 inh	rCAG RNA binder	rCAG bind conf	DNA CAG counter	others
O=[N+]([O-])c1ccccc1S(=O)(=O)Nc1cccc(-c2ccc(N3CCCC3)nn2)c1	-20	-1	-2	8	-2	36*	33	9.6*
Cc1ccc(S(=O)(=O)Oc2ccc(C3C4=C(CCCC4=O)N(CCC(=O)O)C4=C3C(=O)CCC4)cc2Cl)cc1	-6	6	i	-3	i	36*	37*	11*
COc1ccc(S(=O)(=O)/N=C2/NC(=O)/C(=C\c3cc(OC)c(OC)cc3[N+](=O)[O-])S2)cc1	-8	1	11	2	3	75*	63*	23*
COc1ccc(C2CC(c3ccccc3F)=NN2c2ccc(S(N)(=O)=O)cc2)cc1 (stereo not given)	3	-194	i	·	i	10	·	·
CC(=O)CSc1nsc(SCC(C)=O)c1C#N	3	0	-2	23	-3	35*	38*	18*
CCc1nnc(NC(=O)c2ccc(S(=O)(=O)N3CCc4ccccc4C3)cc2)s1	-1	0	0	2	-2	1	·	·
